Laboratory results: article PMC7862700, “An all-to-all approach to the identification of sequence-specific readers for epigenetic DNA modifications on cytosine”

How the values were obtained:
Assay in all cases: DAPPL (digital affinity profiling via proximity ligation, sequencing); 10 mM Tris-HCl pH 7.5, 50 mM NaCl, 1 mM DTT, 4% glycerol, room temperature, 30 min; GST-TFs on glutathione beads, 16-mer random dsDNA library, 0.1% formaldehyde crosslink after washing; high values mean tight binding
Conditions in all cases: protein: recombinant; tags: N-terminal GST; dsDNA, one strand shown
[1] = target: T1, FEV (Homo sapiens, UniProt Q99581 1-238)
T1 sequence: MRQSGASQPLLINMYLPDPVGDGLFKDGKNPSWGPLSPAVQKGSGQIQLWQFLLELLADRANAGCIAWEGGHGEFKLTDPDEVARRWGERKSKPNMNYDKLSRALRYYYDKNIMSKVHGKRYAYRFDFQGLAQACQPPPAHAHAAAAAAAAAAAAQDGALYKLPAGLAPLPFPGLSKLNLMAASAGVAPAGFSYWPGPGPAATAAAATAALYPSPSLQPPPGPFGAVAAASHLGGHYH
Procedure, shortened: (§1)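 Binding signal is each hexamer's read frequency for a factor divided by its frequency in the tag-only sample. The factors were GST-fused human transcription factors from yeast, captured on glutathione beads, DNA-barcoded and pooled with that sample. Pools were incubated with 200 nmole of a random double-stranded 16-mer DNA library in Tris/NaCl/DTT/glycerol buffer at room temperature for 30 min, then washed, crosslinked with 0.1% formaldehyde, proximity-ligated with BsaI/T4 ligase (1 h, 37 °C), PCR-amplified and sequenced on an Illumina NextSeq500.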

[2] = target: ETV5 (Homo sapiens, UniProt P41161 1-510)
Procedure, shortened: as §1

[3] = target: T2, SPIC (Homo sapiens, UniProt Q8N5J4 1-248)
T2 sequence: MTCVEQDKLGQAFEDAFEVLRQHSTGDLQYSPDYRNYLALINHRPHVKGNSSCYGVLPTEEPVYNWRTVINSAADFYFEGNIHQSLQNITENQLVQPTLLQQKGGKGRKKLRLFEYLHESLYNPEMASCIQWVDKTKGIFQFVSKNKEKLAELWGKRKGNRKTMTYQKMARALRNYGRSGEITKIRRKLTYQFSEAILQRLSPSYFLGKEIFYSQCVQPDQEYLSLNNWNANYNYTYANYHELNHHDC
Procedure, shortened: as §1

[4] = target: ELF4 (Homo sapiens, UniProt Q99607 1-663)
Procedure, shortened: as §1

[5] = target: T3, ELK4 (Homo sapiens, UniProt P28324-2 1-405)
T3 sequence: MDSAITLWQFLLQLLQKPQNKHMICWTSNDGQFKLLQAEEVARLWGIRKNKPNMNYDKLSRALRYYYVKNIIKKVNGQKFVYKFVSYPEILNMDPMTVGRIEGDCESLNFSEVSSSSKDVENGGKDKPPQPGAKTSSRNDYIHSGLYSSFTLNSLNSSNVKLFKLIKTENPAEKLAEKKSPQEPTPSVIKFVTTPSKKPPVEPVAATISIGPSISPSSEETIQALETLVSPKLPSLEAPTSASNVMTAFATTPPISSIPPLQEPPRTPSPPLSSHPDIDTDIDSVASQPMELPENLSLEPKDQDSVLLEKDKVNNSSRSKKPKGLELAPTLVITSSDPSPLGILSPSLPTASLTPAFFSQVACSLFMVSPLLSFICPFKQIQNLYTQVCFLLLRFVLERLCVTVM
Procedure, shortened: as §1

[6] = target: T4, ETV2 (Homo sapiens, UniProt O00321 1-342)
T4 sequence: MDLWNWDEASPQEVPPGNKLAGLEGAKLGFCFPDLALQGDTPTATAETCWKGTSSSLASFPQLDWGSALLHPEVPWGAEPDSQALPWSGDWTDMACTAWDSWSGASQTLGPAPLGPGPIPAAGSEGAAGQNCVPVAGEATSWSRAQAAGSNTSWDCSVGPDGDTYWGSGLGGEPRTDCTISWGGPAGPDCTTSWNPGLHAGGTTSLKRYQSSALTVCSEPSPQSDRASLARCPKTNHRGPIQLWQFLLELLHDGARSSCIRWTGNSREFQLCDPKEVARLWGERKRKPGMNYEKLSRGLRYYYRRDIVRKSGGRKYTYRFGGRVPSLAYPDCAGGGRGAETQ
Procedure, shortened: as §1

[7] = target: T5, ELF3 (Homo sapiens, UniProt P78545 1-371)
T5 sequence: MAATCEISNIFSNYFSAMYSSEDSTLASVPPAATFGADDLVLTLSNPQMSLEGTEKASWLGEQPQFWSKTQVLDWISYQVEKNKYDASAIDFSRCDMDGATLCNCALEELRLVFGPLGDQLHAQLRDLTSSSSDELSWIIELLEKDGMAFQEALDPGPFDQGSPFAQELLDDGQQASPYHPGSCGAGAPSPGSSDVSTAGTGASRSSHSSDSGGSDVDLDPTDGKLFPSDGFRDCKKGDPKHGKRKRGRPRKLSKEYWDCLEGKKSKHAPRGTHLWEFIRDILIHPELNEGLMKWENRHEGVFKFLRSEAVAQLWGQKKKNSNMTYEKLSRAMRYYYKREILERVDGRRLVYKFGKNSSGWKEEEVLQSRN
Procedure, shortened: as §1

[8] = target: CRX (Homo sapiens, UniProt O43186 1-299)
Procedure, shortened: as §1

[9] = target: ETV1 (Homo sapiens, UniProt P50549 1-477)
Procedure, shortened: as §1

[10] = target: T6, ERF (Homo sapiens, UniProt P50548 1-548)
T6 sequence: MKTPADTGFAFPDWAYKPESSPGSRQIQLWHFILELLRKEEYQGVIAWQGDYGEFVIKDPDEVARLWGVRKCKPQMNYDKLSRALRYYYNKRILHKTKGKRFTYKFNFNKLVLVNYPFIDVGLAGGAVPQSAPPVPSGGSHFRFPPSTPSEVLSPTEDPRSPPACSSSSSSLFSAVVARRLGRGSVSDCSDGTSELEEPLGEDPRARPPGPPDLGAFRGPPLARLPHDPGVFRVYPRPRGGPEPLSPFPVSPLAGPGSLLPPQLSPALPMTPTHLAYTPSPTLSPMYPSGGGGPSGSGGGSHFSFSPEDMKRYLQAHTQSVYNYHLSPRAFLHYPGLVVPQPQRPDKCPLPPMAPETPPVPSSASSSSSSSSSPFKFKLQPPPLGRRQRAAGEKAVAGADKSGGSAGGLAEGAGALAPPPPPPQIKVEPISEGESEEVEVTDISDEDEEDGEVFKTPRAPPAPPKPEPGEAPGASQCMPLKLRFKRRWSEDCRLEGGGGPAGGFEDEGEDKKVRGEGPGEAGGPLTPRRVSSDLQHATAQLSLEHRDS
Procedure, shortened: as §1

[11] = target: T7, ETV3L (Homo sapiens, UniProt Q6ZN32 1-361)
T7 sequence: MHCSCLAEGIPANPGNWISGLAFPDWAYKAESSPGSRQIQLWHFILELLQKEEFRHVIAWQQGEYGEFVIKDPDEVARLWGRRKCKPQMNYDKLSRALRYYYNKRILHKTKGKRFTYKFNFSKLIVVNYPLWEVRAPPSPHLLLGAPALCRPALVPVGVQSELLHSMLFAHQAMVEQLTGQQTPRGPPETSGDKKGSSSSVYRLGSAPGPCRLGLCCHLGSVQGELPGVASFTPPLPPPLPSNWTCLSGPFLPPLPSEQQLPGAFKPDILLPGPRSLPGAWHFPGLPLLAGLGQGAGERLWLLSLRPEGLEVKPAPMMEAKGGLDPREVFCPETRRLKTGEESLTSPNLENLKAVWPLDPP
Procedure, shortened: as §1

[12] = target: T8, ETS2 (Homo sapiens, UniProt P15036 1-469)
T8 sequence: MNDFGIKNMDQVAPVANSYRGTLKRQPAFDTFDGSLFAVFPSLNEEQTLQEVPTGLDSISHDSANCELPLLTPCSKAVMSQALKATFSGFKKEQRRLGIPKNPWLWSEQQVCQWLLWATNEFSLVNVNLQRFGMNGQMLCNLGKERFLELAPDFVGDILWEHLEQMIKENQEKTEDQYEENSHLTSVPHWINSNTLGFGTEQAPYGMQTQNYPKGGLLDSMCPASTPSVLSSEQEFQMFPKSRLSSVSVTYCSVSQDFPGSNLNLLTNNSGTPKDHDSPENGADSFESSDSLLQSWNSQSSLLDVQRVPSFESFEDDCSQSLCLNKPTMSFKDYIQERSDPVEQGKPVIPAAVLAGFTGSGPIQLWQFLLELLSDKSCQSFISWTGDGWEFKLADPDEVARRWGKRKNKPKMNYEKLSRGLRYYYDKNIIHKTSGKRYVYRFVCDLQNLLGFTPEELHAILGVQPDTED
Procedure, shortened: as §1

[13] = target: T9, SPDEF (Homo sapiens, UniProt O95238 1-335)
T9 sequence: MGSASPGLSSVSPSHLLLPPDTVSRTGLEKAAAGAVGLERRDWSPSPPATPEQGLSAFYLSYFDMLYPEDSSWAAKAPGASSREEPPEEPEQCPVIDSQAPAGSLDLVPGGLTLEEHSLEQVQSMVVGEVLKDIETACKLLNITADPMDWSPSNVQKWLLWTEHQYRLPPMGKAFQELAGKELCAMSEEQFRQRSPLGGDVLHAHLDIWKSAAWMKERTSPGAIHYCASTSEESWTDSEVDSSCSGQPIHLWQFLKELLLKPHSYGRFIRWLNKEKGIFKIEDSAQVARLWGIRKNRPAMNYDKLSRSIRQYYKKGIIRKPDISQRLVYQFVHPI
Procedure, shortened: as §1

[14] = target: T10, ETV7 (Homo sapiens, UniProt Q9Y603 1-341)
T10 sequence: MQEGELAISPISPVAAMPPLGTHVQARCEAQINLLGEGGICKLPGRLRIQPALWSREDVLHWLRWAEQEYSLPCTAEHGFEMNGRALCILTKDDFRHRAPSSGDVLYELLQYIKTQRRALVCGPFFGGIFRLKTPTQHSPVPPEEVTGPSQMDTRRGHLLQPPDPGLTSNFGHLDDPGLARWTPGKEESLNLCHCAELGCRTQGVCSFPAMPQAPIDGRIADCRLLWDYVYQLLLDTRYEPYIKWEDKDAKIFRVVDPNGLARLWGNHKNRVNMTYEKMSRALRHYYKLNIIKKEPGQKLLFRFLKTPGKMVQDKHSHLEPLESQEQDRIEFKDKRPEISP
Procedure, shortened: as §1

[15] = target: T11, ELF5 (Homo sapiens, UniProt Q9UKW6-2 1-255)
T11 sequence: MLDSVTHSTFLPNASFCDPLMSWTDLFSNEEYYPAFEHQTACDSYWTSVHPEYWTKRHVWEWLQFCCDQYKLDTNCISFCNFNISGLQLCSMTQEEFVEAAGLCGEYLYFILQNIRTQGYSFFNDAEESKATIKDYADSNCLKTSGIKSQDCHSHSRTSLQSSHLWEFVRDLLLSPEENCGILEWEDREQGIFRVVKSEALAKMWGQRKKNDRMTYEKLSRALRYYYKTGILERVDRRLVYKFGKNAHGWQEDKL
Procedure, shortened: as §1

[16] = target: T12, ETV3 (Homo sapiens, UniProt P41162-2 1-143)
T12 sequence: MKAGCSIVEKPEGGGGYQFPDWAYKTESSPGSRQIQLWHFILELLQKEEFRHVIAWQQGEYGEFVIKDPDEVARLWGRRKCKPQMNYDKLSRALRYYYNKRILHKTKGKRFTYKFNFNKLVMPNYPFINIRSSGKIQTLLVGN
Procedure, shortened: as §1

[17] = target: ETV6 (Homo sapiens, UniProt P41212 1-452)
Procedure, shortened: as §1

Sequence of ETV5 (P41161 whole entry): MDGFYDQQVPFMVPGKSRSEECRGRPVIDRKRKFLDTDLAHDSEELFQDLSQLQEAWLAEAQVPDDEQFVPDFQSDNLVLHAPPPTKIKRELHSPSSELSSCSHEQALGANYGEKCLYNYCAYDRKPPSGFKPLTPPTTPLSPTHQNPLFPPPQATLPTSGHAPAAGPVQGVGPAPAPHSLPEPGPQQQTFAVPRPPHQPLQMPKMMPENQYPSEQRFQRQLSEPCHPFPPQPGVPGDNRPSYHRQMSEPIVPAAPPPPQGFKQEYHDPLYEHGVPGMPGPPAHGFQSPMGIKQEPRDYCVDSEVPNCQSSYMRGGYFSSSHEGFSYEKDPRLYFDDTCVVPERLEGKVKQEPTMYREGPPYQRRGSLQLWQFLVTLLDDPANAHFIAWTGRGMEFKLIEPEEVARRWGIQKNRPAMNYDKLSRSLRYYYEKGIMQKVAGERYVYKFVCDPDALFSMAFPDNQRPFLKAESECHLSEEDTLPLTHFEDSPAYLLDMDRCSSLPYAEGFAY
Sequence of ETV6 (P41212 whole entry): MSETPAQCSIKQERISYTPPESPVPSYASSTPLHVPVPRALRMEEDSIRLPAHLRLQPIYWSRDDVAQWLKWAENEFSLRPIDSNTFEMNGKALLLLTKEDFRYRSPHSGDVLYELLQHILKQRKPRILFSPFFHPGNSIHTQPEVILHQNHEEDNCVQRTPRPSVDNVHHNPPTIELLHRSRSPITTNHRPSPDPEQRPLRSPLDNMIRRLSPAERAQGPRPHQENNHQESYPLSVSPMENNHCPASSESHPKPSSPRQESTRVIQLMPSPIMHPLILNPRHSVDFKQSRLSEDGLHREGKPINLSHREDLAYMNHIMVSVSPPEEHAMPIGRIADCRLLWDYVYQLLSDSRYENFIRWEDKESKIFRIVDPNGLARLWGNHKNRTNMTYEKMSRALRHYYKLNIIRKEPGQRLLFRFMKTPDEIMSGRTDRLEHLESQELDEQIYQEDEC
Sequence of ETV1 (P50549 whole entry): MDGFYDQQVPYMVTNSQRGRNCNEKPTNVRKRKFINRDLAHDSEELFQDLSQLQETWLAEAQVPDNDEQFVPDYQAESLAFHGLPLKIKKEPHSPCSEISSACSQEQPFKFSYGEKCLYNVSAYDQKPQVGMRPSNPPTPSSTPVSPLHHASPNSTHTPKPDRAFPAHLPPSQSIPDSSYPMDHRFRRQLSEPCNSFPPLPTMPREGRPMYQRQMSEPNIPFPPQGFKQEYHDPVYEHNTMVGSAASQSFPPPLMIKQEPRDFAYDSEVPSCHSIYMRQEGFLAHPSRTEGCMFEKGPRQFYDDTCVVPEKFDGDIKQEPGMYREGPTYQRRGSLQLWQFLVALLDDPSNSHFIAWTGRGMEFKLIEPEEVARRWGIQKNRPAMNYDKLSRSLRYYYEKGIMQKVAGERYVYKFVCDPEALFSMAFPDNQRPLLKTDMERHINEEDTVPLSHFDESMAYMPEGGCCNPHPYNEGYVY
Sequence of ELF4 (Q99607 whole entry): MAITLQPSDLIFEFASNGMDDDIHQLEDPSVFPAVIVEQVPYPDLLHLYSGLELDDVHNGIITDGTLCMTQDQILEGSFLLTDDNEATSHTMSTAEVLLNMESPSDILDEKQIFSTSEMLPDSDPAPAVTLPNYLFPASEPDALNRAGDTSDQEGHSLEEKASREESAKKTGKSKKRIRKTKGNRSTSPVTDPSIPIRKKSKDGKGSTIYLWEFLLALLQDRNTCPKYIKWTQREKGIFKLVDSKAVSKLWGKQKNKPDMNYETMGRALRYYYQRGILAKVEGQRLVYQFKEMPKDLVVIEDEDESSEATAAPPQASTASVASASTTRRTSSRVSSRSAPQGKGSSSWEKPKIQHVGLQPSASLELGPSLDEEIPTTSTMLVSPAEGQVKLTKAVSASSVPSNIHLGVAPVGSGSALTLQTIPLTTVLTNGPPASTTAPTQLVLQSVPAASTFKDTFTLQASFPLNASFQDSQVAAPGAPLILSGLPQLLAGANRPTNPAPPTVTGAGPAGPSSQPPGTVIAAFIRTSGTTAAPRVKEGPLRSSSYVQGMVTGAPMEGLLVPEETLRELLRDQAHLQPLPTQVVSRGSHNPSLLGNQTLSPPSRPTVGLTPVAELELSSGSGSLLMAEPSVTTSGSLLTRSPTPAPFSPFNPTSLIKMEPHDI
Sequence of CRX (O43186 whole entry): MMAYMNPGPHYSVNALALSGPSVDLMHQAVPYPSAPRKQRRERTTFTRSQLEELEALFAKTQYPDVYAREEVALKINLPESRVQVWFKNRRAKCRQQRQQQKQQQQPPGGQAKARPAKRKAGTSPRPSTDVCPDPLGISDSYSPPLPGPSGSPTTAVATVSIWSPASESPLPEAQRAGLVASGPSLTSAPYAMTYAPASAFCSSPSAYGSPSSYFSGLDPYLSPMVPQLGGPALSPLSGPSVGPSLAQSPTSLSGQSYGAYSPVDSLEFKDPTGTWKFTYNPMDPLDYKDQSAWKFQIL

## TACGGA
[1]
  binding signal: 1.26 fold enrichment (6-mer frequency, TF over GST control)
[2]
  binding signal: 1.34 fold enrichment (6-mer frequency, TF over GST control)
[3]
  binding signal: 1.21 fold enrichment (6-mer frequency, TF over GST control)
[4]
  binding signal: 1.25 fold enrichment (6-mer frequency, TF over GST control)
[5]
  binding signal: 1.15 fold enrichment (6-mer frequency, TF over GST control)
[6]
  binding signal: 1.42 fold enrichment (6-mer frequency, TF over GST control)
[7]
  binding signal: 1.42 fold enrichment (6-mer frequency, TF over GST control)
[8]
  binding signal: 1 fold enrichment (6-mer frequency, TF over GST control)
[9]
  binding signal: 1.39 fold enrichment (6-mer frequency, TF over GST control)
[10]
  binding signal: 1.28 fold enrichment (6-mer frequency, TF over GST control)
[11]
  binding signal: 1.34 fold enrichment (6-mer frequency, TF over GST control)
[12]
  binding signal: 1.38 fold enrichment (6-mer frequency, TF over GST control)
[13]
  binding signal: 1.47 fold enrichment (6-mer frequency, TF over GST control)
[14]
  binding signal: 1.18 fold enrichment (6-mer frequency, TF over GST control)
[15]
  binding signal: 1.51 fold enrichment (6-mer frequency, TF over GST control)
[16]
  binding signal: 1.43 fold enrichment (6-mer frequency, TF over GST control)
[17]
  binding signal: 1.39 fold enrichment (6-mer frequency, TF over GST control)
